Compound activity (PubChem)
VP16 counter: VP16 counterscreen qHTS for inhibitors of ROR gamma transcriptional activity; Drosophila S2 Gal4-VP16 UAS-luciferase, luminescence, 20 h; Potency, µM (series often up to 53.6 µM), without a hit: at the top dose activity, negative = inhibition, most hits filed as inhibitors; 310,000 tested, 3.5% active;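 note: Gal4-VP16 expression switched on by copper sulfate through the metallothionein promoter; nearly all actives have a fitted effect of over 50% in size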
12-LOX inh: Primary qHTS assay for inhibitors of human arachidonate 12S-lipoxygenase (ALOX12): Round 2 | Polyunsaturated fatty acid lipoxygenase ALOX12 (Homo sapiens), P18054 | 580,000 tested, 1.1% active | purified 12hLO, xylenol orange hydroperoxide absorbance | Potency, µM (doses to about 108 µM), for the others: at the top dose activity change, negative = inhibition, actives largely listed as inhibitors | AID 1671190, 2021
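Purified human 12hLO at 150 nM in 25 mM Hepes, 0.01% Triton X-100, pH 7.0, preincubated 15 min at room temperature with compound. Reaction started with 40 uM arachidonic acid, 30 min at room temperature. Hydroperoxide measured by Fe-xylenol orange, 573/405 nm absorbance ratio.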
DT40 TDP1 no CPT: qHTS for Inhibitors of human tyrosyl-DNA phosphodiesterase 1 (TDP1): qHTS in cells in absence of CPT; AID 686978, 2013; Potency, µM (top dose mostly 46.2 µM), for the others: top-dose activity change, negative = growth inhibition, actives largely listed as inhibitors; DT40 Tdp1-/- hTDP1 cells, no CPT, ATP luminescence, 48 h; 420,000 tested, 15% active; note: nearly all actives have a fitted effect of over 55% in size
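No-CPT arm: Tdp1-/-;hTDP1 DT40 cells (400/well) plus compounds, incubated ≥48 hr at 37 °C. Readout CellTiter-Glo luminescence.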
ELG1 DNA repair: qHTS screen for small molecules that inhibit ELG1-dependent DNA repair in human embryonic kidney (HEK293T) cells expressing luciferase-tagged ELG1. 330,000 tested, 2.3% active. Potency, µM (series often up to 46.1 µM), for inactives: top-dose activity change, negative = inhibition, most hits filed as inhibitors. HEK293T ELG1-luciferase reporter, luminescence, 16 h; DNA damage induced by 5-fluorouridine. AID 504467, 2011; note: nearly all actives have a fitted effect of over 55% in size
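In this reporter screen, reduction of luminescence relative to DMSO vehicle indicated activity. Compounds and 5-fluorouridine were added together to 2,000 cells per well, incubated for 16 hr at 37 °C, then developed with ONE-Glo.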
RORgamma inh: qHTS for inhibitors of ROR gamma transcriptional activity; Potency, µM (top dose mostly 53.6 µM), for inactives: at the top dose activity change, negative = inhibition, most hits filed as inhibitors; AID 2551, 2010; Drosophila S2 Gal4-RORgamma UAS-luciferase reporter, 20 h; 310,000 tested, 5.4% active; Nuclear receptor ROR-gamma (Mus musculus), P51450; note: nearly all actives have a fitted effect of over 60% in size
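Schneider cells (Drosophila), stable Gal4 DBD–ROR gamma + UAS-luc; 1 hr cmpd preincubation; Cu2+ induction 700 uM final; 20 hr ambient; luminescence.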
TDP1 cell CPT: qHTS for Inhibitors of human tyrosyl-DNA phosphodiesterase 1 (TDP1): qHTS in cells in presence of CPT | chicken DT40 Tdp1-/-;hTDP1 cells + 20 nM CPT, ATP luminescence, 48 h | Potency, µM (series often up to 46.2 µM), for inactives: at the highest dose activity change, negative = growth inhibition, usual class: inhibitors | 420,000 tested, 12% active; note: nearly all actives have a fitted effect of over 55% in size
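Chicken DT40 Tdp1-/- cells stably complemented with human TDP1 were seeded at 400 cells/well in medium containing 20 nM camptothecin, exposed to pin-transferred compounds, and grown at 37 °C for at least 48 hr. Viability was read as ATP luminescence.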
ELG1 FLuc counter: qHTS screen for small molecules that inhibit ELG1-dependent DNA repair: Hit Confirmation in Cell-Based Luciferin Assay; shares compounds with ELG1 DNA repair; cell-free firefly luciferase luminescence counter-screen, ViewLux; Potency, µM (titrated, usually from 46.1 µM), without a hit: top-dose activity change, negative = inhibition, actives largely listed as inhibitors; 350 tested, 3% active
ELG1 Luc conf: HTS assay for small molecules that inhibit ELG1-dependent DNA repair in human embryonic kidney (HEK293T) cells expressing luciferase-tagged ELG1: Hit Confirmation | 670 tested, 68% active | HEK293T ELG1-luciferase levels, luminescence; cells co-treated with 5-fluorouridine | Potency, µM (series often up to 46.1 µM), inactives show at the top dose activity change, negative = inhibition, hits mostly inhibitors | shares compounds with ELG1 DNA repair; note: nearly all actives have a fitted effect of over 55% in size
ELG1-Luc MMS: confirmation of human ELG1 repair inhibitors, MMS stimulated. Potency, µM (highest dose often 46.1 µM), without a hit: top-dose activity change, negative = inhibition, most hits filed as inhibitors. 670 tested, 53% active. AID 624249. HEK293T luciferase-tagged ELG1 level, MMS stimulated. shares compounds with ELG1 DNA repair; note: nearly all actives have a fitted effect of over 60% in size
ELG1 5-FU: qHTS screen for small molecules that inhibit ELG1-dependent DNA repair: Hit Confirmation with 5FU Viability; Potency, µM (titrated, usually from 46.1 µM), without a hit: at the top dose activity change, negative = viability loss, most hits filed as cytotoxic; shares compounds with ELG1 DNA repair; cell viability with 5-FU, ELG1-dependent repair; 670 tested, under 10 active; AID 624250, 2012;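 note: ELG1-luc HEK293T cells cotreated with 5-fluorouridine at 10 µM final; viability measured 16 h after compound addition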
ELG1 MMS cell: qHTS screen for small molecules that inhibit ELG1-dependent DNA repair: Hit Confirmation with MMS Viability | Potency, µM (doses to about 46.1 µM), for the others: at the top dose activity change, negative = viability loss, actives largely listed as cytotoxic | shares compounds with ELG1 DNA repair | Cell viability with MMS, ELG1-dependent DNA repair | 670 tested, 33% active | AID 624251, 2012;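 note: ELG1-luc HEK293T cells co-treated with 10 µM MMS; viability read 16 h after compound addition; nearly all actives have a fitted effect of over 60% in size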
Cell viab unstim: qHTS screen for small molecules that inhibit ELG1-dependent DNA repair: Hit Confirmation with Unstimulated Viability Assay; shares compounds with ELG1 DNA repair; cell viability counter-screen, unstimulated, luminescence; Potency, µM (titrated, usually from 45.9 µM), without a hit: at the top dose activity change, negative = loss of viability, most hits filed as cytotoxic; 900 tested, 8% active; AID 624252, 2012;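 note: compound exposure lasted 16 hours before reading; nearly all actives have a fitted effect of over 55% in size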
FLuc enzyme: qHTS screen for small molecules that inhibit ELG1-dependent DNA repair: Hit Confirmation in Biochemical Luciferin Assay. AID 624253, 2012. Potency, µM (titrated, usually from 57.5 µM), for the others: at the top dose activity, negative = inhibition, usual class: inhibitors. shares compounds with ELG1 DNA repair. purified firefly luciferase, luminescence counter-screen. 350 tested, 10% active
Starred values were filed as active, the others as inactive; ? = inconclusive; nt = not tested or not shown; [ ] = another dose, or the depositor's remark. Shown are actives, neighbours in structure and some others; about 15% of the full set was active somewhere. Calls come from the whole dose curve; as a rule, active = well fitted curve in the direction sought with a large enough effect; inconclusive = small, poorly fitted or top-dose-only effect, or another doubt; inactive = no such curve, though single readings can be large; an effect the other way counts as inactive or inconclusive. % is set by controls: 0 for no effect and ±100 for the full control effect; potency is the fitted concentration of half-maximal effect.

SMILES | VP16 counter | 12-LOX inh | DT40 TDP1 no CPT | ELG1 DNA repair | RORgamma inh | TDP1 cell CPT | ELG1 Luc conf | ELG1-Luc MMS | ELG1 5-FU | ELG1 MMS cell | Cell viab unstim | others
CN1C(C(=O)Nc2ccccn2)=C(O)c2ccccc2S1(=O)=O | 4% | 24% | ? | 18% | 16% | -3% | nt | nt | nt | nt | nt
CCO[C@H]1CN(C(=O)CCc2ccc(-c3ccc(Cl)cc3)[nH]2)C[C@@H]1O | nt | 5% | nt | nt | nt | nt | nt | nt | nt | nt | nt
Cc1cc(C)c2c(n1)sc1c(N3CCCCC3)ncnc12 | -15% | -89% | ? | 18% | -26% | ? | nt | nt | nt | nt | nt
CC(C)C(=O)N1CCCC1(C)C(=O)NCc1ccc(Cl)cc1 (stereo not drawn) | nt | -34% | 9% | nt | nt | -19% | nt | nt | nt | nt | nt
COc1cc2c(cc1OC)[C@H](C)N(C(=O)c1ccc(F)cc1)CC2 | nt | -17% | nt | nt | nt | nt | nt | nt | nt | nt | nt
COc1ccc(C(=O)N[C@@H]2CN(C)C[C@H]2CN(C)C)cc1OC | nt | 90% | nt | nt | nt | nt | nt | nt | nt | nt | nt
O=C1c2ccccc2C(c2nnnn2-c2ccc3c(c2)OCCO3)N1Cc1cccnc1 (stereo not drawn) | nt | -6% | ? | nt | nt | -30% | nt | nt | nt | nt | nt
O=C1NC[C@H](c2ccccc2)OC(=O)[C@H](Cc2ccc(F)cc2)CC/C=C/C[C@H]1CC(=O)N(CCO)Cc1ccccc1 | nt | ? | ? | 2.9µM* | nt | 26µM* | 11µM* | 13µM* | ? | ? | -13%
O=C(CSc1nc2ccc(NC(=O)CSc3nnnn3Cc3ccccc3)cc2s1)Nc1ccccc1 | -5% | -7% | -22% | 4.6µM* | -4% | -17% | ? | 7.9µM* | -2% | 13µM* | ?
COc1ccc(/C=N/NC(=O)Nc2cccc3nsnc23)cc1OC | ? | -16% | 9.2µM* | 2.6µM* | -2% | 9.2µM* | 2.8µM* | 22µM* | ? | ? | ?
COCCCNc1nc(N)c([N+](=O)[O-])c(Nc2cc(OC)ccc2OC)n1 | -6% | 0% | ? | 1.8µM* | -9% | 0% | 1.1µM* | ? | ? | -2% | -7%
Cc1cc(C)c(Cc2c(C)nc3c(C(=O)NCc4ccco4)cnn3c2C)c(C)c1 | 3% | ? | 8.2µM* | 7.3µM* | ? | 7.3µM* | ? | 7.1µM* | -3% | 7.9µM* | ? | ELG1 FLuc counter=-13%;FLuc enzyme=6%
CCC(C)NC(=O)c1ccc2nc(Cc3ccc(OC)cc3)oc2c1 (stereo not drawn) | -3% | 18% | ? | -11% | ? | ? | nt | nt | nt | nt | nt
O=C(CCC1CCN(C(=O)c2ccccc2F)CC1)NC1CC1 | nt | -7% | nt | nt | nt | nt | nt | nt | nt | nt | nt
Fc1ccccc1CNC1(Cc2cc(-c3ccccn3)on2)COC1 | nt | 11%[176 µM] | nt | nt | nt | nt | nt | nt | nt | nt | nt
COC(=O)[C@@H]1Cc2ncn(Cc3ccc(Cl)cc3)c2CN1CCCc1ccccc1 | nt | 78%[176 µM] | nt | nt | nt | nt | nt | nt | nt | nt | nt
Cc1cc(NC(=O)CSc2nc(Nc3ccccc3)c3ccccc3n2)no1 | nt | -2% | nt | nt | nt | nt | nt | nt | nt | nt | nt
Cc1nn(-c2ccccc2)c2c1C(O)n1c(nc3ccccc31)S2 (stereo not drawn) | 5% | -24% | 16µM* | 2.6µM* | -14% | 15µM* | 16µM* | 11µM* | ? | 25µM* | ?
CC1(C)Cc2nc3nc(SCC(=O)NCCc4ccccc4)n(-c4ccccc4)c(=O)c3cc2CO1 | 0% | -18% | -16% | 4.6µM* | 14% | -13% | ? | 26% | ? | 0% | ?
C[C@H](NC(=O)CCn1ccc2ccc(F)cc21)C(=O)O | nt | -16% | nt | nt | nt | nt | nt | nt | nt | nt | nt
Cc1ccc(S(=O)(=O)NCCc2nnc3ccc(SCC(=O)Nc4nc5ccccc5s4)nn23)cc1 | 3% | nt | nt | -3% | 26% | nt | -2% | 4% | 0% | 2% | 0% | ELG1 FLuc counter=?;FLuc enzyme=-5%
